Experimental findings from PubChem BioAssay (NCI) are described below.

About 83,000 compounds went through this panel and 20% of them were active in at least one assay; those are over-represented in the sample as a whole.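 Negative percent growth values reflect cell death: -40 means 40% of the cells present at the start died, and -100 means all died.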 Values without a mark were called inactive. Calls of active or inactive are those of the source. How the source made its calls: active means growth percent below 10; inactive means the rest.

Experiment in all cases: NCI-60 one-dose screen, 48 h (100 = growth as untreated, 0 = no growth, -100 = all killed)
Common to all, as to details: 10 µM unless noted

Experiment [1] has as its system NCI-H23 lung.
The test system of experiment [2] is NCI-H226 lung.
The subject of experiment [3] is NCI-H322M lung.
Experiment [4] deals with HOP-62 NSCLC.
For experiment [5], the system named is NCI-H460 lung.
Experiment [6] deals with NCI-H522 lung.
Experiment [7] relates to A549/ATCC NSCLC.
Experiment [8] concerns 786-0 renal.
Experiment [9] deals with COLO 205 colon.
Experiment [10] concerns DU-145 prostate.

Take `Cc1cc(Cl)ccc1Nc1nc(C(F)(F)F)ccc1C(=O)NCC(=O)N/N=C/c1c(Cl)cccc1Cl`: the growth in experiment [1] was 74.6%; in experiment [2], 89.5%; in experiment [3], 80.9%; in experiment [4], 102%; in experiment [5], 80.7%; in [6] it was 75.8%. For the same compound, the growth in experiment [7] is 44.9%; in experiment [8], 94.9%; in [9], 87.3%; in [10], 49.9%.
For `CCCc1cc(=O)n2c(C(=O)Nc3ccccc3OC)c(C(=O)Nc3ccc(F)cc3)sc2n1`, the growth in experiment [1] was 63% [30 µM]; in experiment [2] it was 62.3% [30 µM]; in experiment [3], 57.9% [30 µM]; in experiment [4], -16.7% [30 µM] (active); in [5], 44.6% [30 µM]; in experiment [6], 46.7% [30 µM]. For the same compound, the growth is 16.1% [30 µM] in experiment [7], 36.2% [30 µM] in [8], 72.5% [30 µM] in experiment [9] and 53.9% [30 µM] in [10].
As for `CC1=NN(c2ccccc2Cl)C(=O)/C1=C\c1cn(S(=O)(=O)c2ccc(C)cc2)c2ccccc12`, the growth in experiment [1] was 83.9%; in experiment [2], 79.9%; in experiment [3], 105%; in [4] it was 62.3%; in [5] it was 119%; in experiment [6], 107%. The growth in experiment [7] is 109%; in experiment [8] it was 94.9%; in experiment [9], 142%; in [10], 114%.
For the compound `N#Cc1cccc(/C=C(/C(=O)c2ccccc2)c2ccccc2)c1`, the growth is 81.2% in experiment [1]; 71.7% in [2]; 77.8% in experiment [3]; 94.5% in [4]; 77.5% in experiment [5]; 57.8% in [6]. In addition, the growth in experiment [7] was 62.8%; in [8] it was 76.2%; in [9], 96.8%; in experiment [10], 37%.
With `COC(=O)C[C@@H]1CC=CC(=O)/C1=C(O)/C=C/c1ccccc1`, the growth in experiment [1] is -43.4% (active); in [2], -40.6% (active); in experiment [3] it was -14.4% (active); in experiment [4] it was -42.8% (active); in experiment [5], -42.5% (active); in experiment [6], -64.2% (active). Also, the growth in experiment [7] was -0.275% (active); in experiment [8], -77.5% (active); in experiment [9], -57.2% (active); in experiment [10], -28.4% (active).
With `O=C1/C(=C/c2ccc3cccc(Cl)c3n2)SC(=S)N1CCc1ccc(O)cc1`, the growth in [1] is 94.1%; in [2] it was 86.1%; in experiment [3], 91.6%; in experiment [4], 86.7%; in [5] it was 99.1%; in experiment [6], 54.9%. Further, the growth is 93.6% in experiment [7], 94.2% in experiment [8], 107% in experiment [9] and 101% in [10].
For the compound `N#Cc1ccc(NC(=O)Nc2ccc(Oc3ccc(NC(=O)Nc4ccc(C#N)cc4)cc3)cc2)cc1`, the growth is -0.877% (active) in experiment [1]; 42.5% in experiment [2]; 61.8% in experiment [3]; 31.6% in experiment [4]; 18.9% in [5]; -33.4% (active) in experiment [6]. Besides, the growth in experiment [7] was 26.9%; in [8] it was 30.3%; in [9] it was -0.221% (active); in experiment [10], 35.3%.
Consider `COc1ccc(-c2cnnn2-c2cc(OC)c3c(c2)OCO3)cc1`, for which the growth was 26.6% in experiment [1]; 88.4% in [2]; 42.8% in [3]; 30.2% in experiment [4]; 11.2% in experiment [5]; -45.2% (active) in [6]. The growth in experiment [7] was 18.3%; in experiment [8] it was 42.3%; in experiment [9], -80.4% (active); in experiment [10], 12.8%.
For `COc1cc(/C=C/C(=O)Nc2cccnc2Nc2cc(OC)c(OC)c(OC)c2)cc(OC)c1OC`, the growth in experiment [1] is 93%; in [2], 93.1%; in [3], 115%; in experiment [4], 106%; in [5], 95.4%; in experiment [6] it was 87.6%. The growth in experiment [7] was 85.4%; in experiment [8], 86.3%; in experiment [9], 113%; in experiment [10], 105%.
With `COc1ccc(C2CC(c3ccc(OC)c(OC)c3)=NN2C(=O)c2cc(OC)c(OC)c(OC)c2)cc1` (stereo not given), the growth in experiment [1] was 46.6%; in [2] it was 51.9%; in experiment [3] it was 37.7%; in experiment [4], 34.8%; in [5], 6.07% (active); in experiment [6], -35.9% (active). For the same compound, the growth is 27.2% in experiment [7], 26.7% in experiment [8], 8.03% (active) in [9] and 11.6% in experiment [10].
In the case of `C[n+]1ccc(C#N)c2ccccc21`, the growth was 94.7% in experiment [1]; 93.3% in [2]; 98% in experiment [3]; 94.4% in experiment [4]; 109% in experiment [5]; 68.2% in experiment [6]. For the same compound, the growth in experiment [7] is 106%; in experiment [8] it was 90.2%; in experiment [9], 48.8%; in [10], 91.8%.
As to `COc1ccc(C2CC(c3ccc(OC)c(OC)c3)=NN2C(=O)c2cc(OC)c(OC)c(OC)c2)c(OC)c1` (stereo not given), the growth in [1] is 92.6%; in [2], 76.4%; in experiment [3], 94.8%; in [4] it was 76.1%; in experiment [5] it was 78.5%; in experiment [6], 33.9%. Besides, the growth in experiment [7] is 82.8%; in experiment [8], 66.8%; in experiment [9], 63.9%; in experiment [10], 101%.
Take `NC(=O)c1ncn([C@@H]2O[C@H](CO)[C@@H](O)[C@H]2O)n1`: the growth in [1] is 99.1%; in experiment [2] it was 106%; in [3] it was 88.3%; in experiment [4], 97.2%; in [5], 100%; in [6], 70.6%. The growth in experiment [7] is 91.2%; in experiment [8], 95.6%; in experiment [9], 82.6%; in experiment [10], 82.7%.
As for `Cc1cc(C)c(OC(=O)CSc2nc3ccccc3c(=O)n2CCc2ccccc2)cc1C`, the growth in experiment [1] was 101%; in experiment [2], 84.8%; in experiment [3], 89.3%; in [4], 104%; in [5], 74.1%; in experiment [6], 98%. The growth was 91.9% in experiment [7], 105% in experiment [8], 96% in experiment [9] and 110% in experiment [10].
With `COc1cccc(/C=C2\COc3ccc(O)c(O)c3C2=O)c1OC`, the growth is 60.5% in experiment [1]; 62.8% in experiment [2]; 32.7% in [3]; 19% in [4]; 3.8% (active) in experiment [5]; -33.3% (active) in experiment [6]. In addition, the growth in [7] is 32.5%; in experiment [8] it was -6.52% (active); in experiment [9], 72.7%; in [10], 2.64% (active).
Turning to `Cc1c(C)c(N2C(=O)C=CC2=O)c(C)c(C)c1N1C(=O)C=CC1=O`, the growth in experiment [1] was 96.3%; in experiment [2], 108%; in experiment [3] it was 112%; in experiment [4], 91.6%; in [5] it was 115%; in [6], -49.4% (active). For the same compound, the growth in [7] is 89.6%; in [8], 93.2%; in experiment [9] it was 78.7%; in experiment [10], 104%.
As to `Cc1cc2c(C#N)n3c(c2cc1C)C(=O)C(c1ccccc1)Oc1ccccc1-3` (stereo not given), the growth in [1] is 21%; in [2], 34.6%; in experiment [3] it was 81.8%; in experiment [4] it was 35.7%; in experiment [5] it was 42.1%; in experiment [6] it was -35.7% (active). Besides, the growth in experiment [7] was 4.49% (active); in [8] it was 41.7%; in experiment [9], 56.6%; in [10], 64.4%.
For the compound `CCc1[nH]nc(-c2ccc(OC)cc2)c1-c1ccccc1OCCN(CC)CC`, the growth is 91.4% in [1]; 94.9% in experiment [2]; 97.7% in experiment [3]; 84.6% in experiment [4]; 103% in experiment [5]; 114% in [6]. In addition, the growth in experiment [7] was 93.2%; in experiment [8], 74.7%; in [9] it was 77%; in experiment [10], 102%.
As to `CC(=O)n1c2ccccc2c2ccccc21`, the growth was 93.7% in experiment [1]; 115% in experiment [2]; 107% in experiment [3]; 93.8% in experiment [4]; 117% in [5]; 108% in experiment [6]. Further, the growth was 107% in experiment [7], 90.8% in experiment [8], 148% in experiment [9] and 108% in experiment [10].
